Test results reported in PubChem BioAssay (EPA / NIEHS).
Active and inactive are the calls of the source. Rule for the calls: active = hit-call score of the fitted dose curve at least 0.9, where 1 is the maximum; inactive = score below 0.9.

What was measured:
[1] = ATG_CRE_CIS: Attagene CIS-FACTORIAL HepG2 Assay for human cAMP Responsive Element (CRE) binding protein 3 (AID 2282926); settings: HepG2 CRE cis-reporter, Attagene multiplexed mRNA; actives raise or lower the signal
How it was run: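 Endogenous transcription factor activity read via CRE-regulated reporter transcripts in transfected HepG2 cells. After 24 h exposure, RNA was reverse-transcribed, amplified, fluorescently labelled and sized by capillary electrophoresis; gain or loss fitted against DMSO.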

[2] = target: CCAAT/enhancer-binding protein beta (Homo sapiens) (UniProt P17676); experiment: ATG_C_EBP_CIS: Attagene CIS-FACTORIAL HepG2 Assay for human CCAAT/Enhancer Binding Protein (C/EBP) beta (AID 2282927); settings: HepG2 Attagene cis-factorial transcription factor reporter; actives raise or lower the signal
How it was run: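 Transiently transfected HepG2 (MRTU library, endogenous TF-driven promoters); 24 h dosing; total RNA → oligo(dT) RT → PCR → 6-FAM primer extension → HpaI digest → CE; fit bidirectionally vs DMSO.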

[3] = ATG_CMV_CIS: Attagene CIS-FACTORIAL HepG2 Assay for human CMV (Internal Marker) (AID 2282928); settings: HepG2 CMV promoter reporter, transcription factor profiling; actives raise or lower the signal;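 note: endpoint acts as a background internal control marker rather than a target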
How it was run: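 Readout: fluorescent reporter cDNA fragments separated by capillary electrophoresis after RT-PCR and HpaI cut. Cells: HepG2 carrying transfected cis-promoter reporter constructs, dosed 24 h. Endpoint serves as background internal-marker control, fit bidirectionally versus DMSO.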

[4] = ATG_DR4_LXR_CIS: Attagene CIS-FACTORIAL HepG2 Assay for human Liver X Receptor (LXR), DR4 submotif (AID 2282929); settings: HepG2 Attagene DR4 cis-reporter, mRNA transcription; actives raise or lower the signal
How it was run: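 After transient transfection with multiplexed cis-promoter reporter units, HepG2 cells received test chemicals for 24 h. Reporter mRNA induction, detected by fluorescence after RT-PCR and capillary electrophoresis, was scored relative to DMSO.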

[5] = target: Aryl hydrocarbon receptor (Homo sapiens) (UniProt P35869); experiment: ATG_Ahr_CIS: Attagene CIS-FACTORIAL HepG2 Assay for human Aryl Hydrocarbon Receptor (Ahr) (AID 2282930); settings: HepG2 AhR cis-factorial reporter transcription; actives raise or lower the signal
How it was run: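 Read-out: reporter mRNA quantified by RT-PCR with fluorescent primer extension and capillary electrophoresis. Human HepG2 liver cells carried transfected cis-promoter reporter units and were exposed to chemical for 24 h; gain or loss fitted relative to DMSO.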

[6] = ATG_AP_1_CIS: Attagene CIS-FACTORIAL HepG2 Assay for human Activator Protein 1 (AP-1) (AID 2282931); settings: HepG2 Attagene cis-factorial AP-1 reporter mRNA; actives raise or lower the signal
How it was run: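 After 24 h incubation with test chemical, RNA from transfected HepG2 cells was reverse-transcribed, amplified, fluorescently labelled and digested before capillary electrophoresis. Reporters were driven by cis-regulatory promoters; activity fitted bidirectionally versus DMSO.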

[7] = ATG_AP_2_CIS: Attagene CIS-FACTORIAL HepG2 Assay for human Activator Protein 2 (AP-2) (AID 2282932); settings: HepG2 AP-2 cis-reporter, Attagene transcription factor profiling; actives raise or lower the signal
How it was run: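 Liver-derived HepG2 line, cis-reporter system measuring endogenous factors; 24 h dosing; reporter mRNA detected by fluorescent RT-PCR and capillary electrophoresis.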

[8] = ATG_BRE_CIS: Attagene CIS-FACTORIAL HepG2 Assay for human Bone Morphogenetic Protein (BMP) Response Element (BRE) (AID 2282933); settings: HepG2 BMP response element reporter, Attagene transcription factor profiling; actives raise or lower the signal
How it was run: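 Multiplexed cis-reporter assay, HepG2, 24 h exposure. mRNA from reporter units quantified via RT-PCR/CE; DMSO baseline; bidirectional curve fit.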

[9] = target: Transcription factor E2F1 (Homo sapiens) (UniProt Q01094); experiment: ATG_E2F_CIS: Attagene CIS-FACTORIAL HepG2 Assay for human E2F Transcription Factor 1 (AID 2282935); settings: HepG2 Attagene cis-reporter, E2F reporter RNA transcripts; actives raise or lower the signal
How it was run: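 Liver-derived HepG2 cells expressing transfected promoter-driven reporter units received test chemical for 24 hours. Signal gains or losses were fitted bidirectionally against DMSO.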

[10] = ATG_E_Box_CIS: Attagene CIS-FACTORIAL HepG2 Assay for human Enhancer Box (E-box) (AID 2282936); settings: HepG2 E-box cis-reporter transcription, actives raise or lower the signal
How it was run: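 In this cell-based setup, HepG2 cells bearing transfected promoter-driven reporter units were exposed to chemicals for 24 h; reporter transcripts were amplified, 6-FAM-labelled, cut with HpaI and sized by capillary electrophoresis.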

[11] = ATG_M_61_CIS: Attagene CIS-FACTORIAL HepG2 Assay for M61 Transcription Factor (Internal Marker) (AID 2282937); settings: HepG2 Attagene CIS-FACTORIAL M61 internal marker reporter; actives raise or lower the signal
How it was run: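 Using transiently transfected HepG2 liver cells, reporter transcript levels were assessed 24 h post-dosing by RT-PCR and capillary electrophoresis. Changes in either direction were fitted relative to DMSO controls.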

[12] = ATG_EGR_CIS: Attagene CIS-FACTORIAL HepG2 Assay for human Early Growth Response 1 (EGR1) (AID 2282938); settings: HepG2 Attagene CIS-FACTORIAL EGR reporter mRNA; actives raise or lower the signal
How it was run: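 Fluorescent capillary-electrophoresis signal of reporter cDNA fragments serves as read-out. HepG2 cells bear transiently transfected cis-promoter reporter units and are exposed 24 h; gain- or loss-of-signal is fitted against DMSO.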

[13] = ATG_M_19_CIS: Attagene CIS-FACTORIAL HepG2 Assay for M19 Transcription Factor (Internal Marker) (AID 2282939); settings: HepG2 Attagene CIS-FACTORIAL M19 internal marker reporter; actives raise or lower the signal
How it was run: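 Signals come from fluorescence of labelled reporter-specific PCR fragments resolved by capillary electrophoresis, following 24 h treatment of HepG2 cells transfected with cis-promoter reporter units; activity was fitted in both directions relative to DMSO.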

[14] = ATG_ERE_CIS: Attagene CIS-FACTORIAL HepG2 Assay for Estrogen Response Element (ERE) (AID 2282940); settings: HepG2 ERE cis-reporter, Attagene RNA transcript; actives raise or lower the signal
How it was run: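 Fluorescence of capillary-separated, FAM-labelled reporter cDNA fragments indicates reporter mRNA levels in HepG2 cells exposed to chemicals for 24 h. Transient transfection with cis-regulated units; data fitted in both directions against DMSO.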

[15] = ATG_Ets_CIS: Attagene CIS-FACTORIAL HepG2 Assay for human Erythroblast Transformation Specific (ETS) (AID 2282941); settings: HepG2 ETS cis-reporter transcription, actives raise or lower the signal
How it was run: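 RT-PCR/capillary electrophoresis fluorescence read-out of reporter mRNA; HepG2 transient multi-reporter transfection; 24 h compound exposure; gain or loss of signal fitted bidirectionally relative to DMSO.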

[16] = target: Hepatocyte nuclear factor 3-beta (Homo sapiens) (UniProt Q9Y261); experiment: ATG_FoxA2_CIS: Attagene CIS-FACTORIAL HepG2 Assay for human Forkhead box A2 (FOXA2) (AID 2282942); settings: HepG2 cis-reporter transcription factor activity, 24 h; actives raise or lower the signal
How it was run: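 Fluorescence signal of reporter cDNA fragments, separated by capillary electrophoresis, reflects endogenous transcription factor activity in transfected HepG2 after 24 h. Both increases and decreases fitted against DMSO.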

[17] = ATG_FoxO_CIS: Attagene CIS-FACTORIAL HepG2 Assay for human Forkhead box O (FoxO) (AID 2282943); settings: HepG2 Attagene cis-reporter, FoxO element, mRNA; actives raise or lower the signal
How it was run: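 Read-out: fluorescence of 6-FAM-labelled reporter cDNA fragments resolved by capillary electrophoresis. Transiently transfected HepG2 cells were dosed for 24 h; activity fitted in both directions relative to DMSO controls.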

[18] = ATG_GATA_CIS: Attagene CIS-FACTORIAL HepG2 Assay for human GATA Binding Protein (AID 2282944); settings: HepG2 GATA cis-element reporter, Attagene multiplex mRNA; actives raise or lower the signal
How it was run: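 After transfecting HepG2 cells with multiple cis-regulated reporter units, chemicals are dosed for 24 h; isolated RNA undergoes RT-PCR and fluorescent labeling before capillary electrophoresis, with activity expressed against DMSO.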

[19] = ATG_GLI_CIS: Attagene CIS-FACTORIAL HepG2 Assay for human Zinc Finger Protein GLI1 (AID 2282945); settings: HepG2, Attagene cis-factorial reporter mRNA, GLI element; actives raise or lower the signal
How it was run: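 Transiently transfected HepG2 cells report endogenous transcription factor activity via cis-element-driven reporter units. After 24 h compound exposure, reporter mRNA was measured by RT-PCR with capillary electrophoresis; bidirectional fitting against DMSO baseline.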

Measured: AC50

Chain of CCAAT/enhancer-binding protein beta (Homo sapiens) (P17676 whole entry, looked up): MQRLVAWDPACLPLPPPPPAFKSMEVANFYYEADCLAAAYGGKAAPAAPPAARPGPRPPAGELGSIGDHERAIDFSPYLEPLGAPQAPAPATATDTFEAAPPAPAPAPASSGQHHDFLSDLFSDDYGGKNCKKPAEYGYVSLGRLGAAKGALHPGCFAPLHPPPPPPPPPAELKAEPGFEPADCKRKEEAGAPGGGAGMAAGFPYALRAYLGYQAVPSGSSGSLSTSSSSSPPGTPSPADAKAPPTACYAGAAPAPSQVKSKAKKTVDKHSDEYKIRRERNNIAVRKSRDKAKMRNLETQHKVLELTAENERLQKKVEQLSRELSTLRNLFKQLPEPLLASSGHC
Chain of Transcription factor E2F1 (Homo sapiens) (Q01094 whole entry, looked up): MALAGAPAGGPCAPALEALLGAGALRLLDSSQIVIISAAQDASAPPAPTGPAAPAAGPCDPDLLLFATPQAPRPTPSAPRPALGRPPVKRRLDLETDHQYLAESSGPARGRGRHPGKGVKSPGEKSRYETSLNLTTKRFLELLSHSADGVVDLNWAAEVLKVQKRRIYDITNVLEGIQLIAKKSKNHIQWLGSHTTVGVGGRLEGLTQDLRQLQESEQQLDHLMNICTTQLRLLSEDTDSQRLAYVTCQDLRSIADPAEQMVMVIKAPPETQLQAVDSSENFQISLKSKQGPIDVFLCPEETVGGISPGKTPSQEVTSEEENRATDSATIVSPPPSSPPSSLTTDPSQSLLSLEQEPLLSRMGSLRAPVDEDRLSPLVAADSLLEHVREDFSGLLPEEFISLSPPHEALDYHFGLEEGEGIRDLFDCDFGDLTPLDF
Chain of Hepatocyte nuclear factor 3-beta (Homo sapiens) (Q9Y261 whole entry, looked up, the tested form may be a part): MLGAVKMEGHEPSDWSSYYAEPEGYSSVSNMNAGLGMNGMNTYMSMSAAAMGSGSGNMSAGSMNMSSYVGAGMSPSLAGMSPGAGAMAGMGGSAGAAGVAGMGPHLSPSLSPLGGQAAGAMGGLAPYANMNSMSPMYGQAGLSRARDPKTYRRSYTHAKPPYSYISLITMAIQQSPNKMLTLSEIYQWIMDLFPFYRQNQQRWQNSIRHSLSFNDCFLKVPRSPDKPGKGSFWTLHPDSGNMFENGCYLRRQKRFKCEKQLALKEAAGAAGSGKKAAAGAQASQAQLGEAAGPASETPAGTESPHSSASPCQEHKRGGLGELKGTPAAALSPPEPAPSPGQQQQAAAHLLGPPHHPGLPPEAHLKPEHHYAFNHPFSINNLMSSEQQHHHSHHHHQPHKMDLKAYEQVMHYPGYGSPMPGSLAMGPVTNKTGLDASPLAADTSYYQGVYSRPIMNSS
Chain of Aryl hydrocarbon receptor (Homo sapiens) (P35869 whole entry, looked up): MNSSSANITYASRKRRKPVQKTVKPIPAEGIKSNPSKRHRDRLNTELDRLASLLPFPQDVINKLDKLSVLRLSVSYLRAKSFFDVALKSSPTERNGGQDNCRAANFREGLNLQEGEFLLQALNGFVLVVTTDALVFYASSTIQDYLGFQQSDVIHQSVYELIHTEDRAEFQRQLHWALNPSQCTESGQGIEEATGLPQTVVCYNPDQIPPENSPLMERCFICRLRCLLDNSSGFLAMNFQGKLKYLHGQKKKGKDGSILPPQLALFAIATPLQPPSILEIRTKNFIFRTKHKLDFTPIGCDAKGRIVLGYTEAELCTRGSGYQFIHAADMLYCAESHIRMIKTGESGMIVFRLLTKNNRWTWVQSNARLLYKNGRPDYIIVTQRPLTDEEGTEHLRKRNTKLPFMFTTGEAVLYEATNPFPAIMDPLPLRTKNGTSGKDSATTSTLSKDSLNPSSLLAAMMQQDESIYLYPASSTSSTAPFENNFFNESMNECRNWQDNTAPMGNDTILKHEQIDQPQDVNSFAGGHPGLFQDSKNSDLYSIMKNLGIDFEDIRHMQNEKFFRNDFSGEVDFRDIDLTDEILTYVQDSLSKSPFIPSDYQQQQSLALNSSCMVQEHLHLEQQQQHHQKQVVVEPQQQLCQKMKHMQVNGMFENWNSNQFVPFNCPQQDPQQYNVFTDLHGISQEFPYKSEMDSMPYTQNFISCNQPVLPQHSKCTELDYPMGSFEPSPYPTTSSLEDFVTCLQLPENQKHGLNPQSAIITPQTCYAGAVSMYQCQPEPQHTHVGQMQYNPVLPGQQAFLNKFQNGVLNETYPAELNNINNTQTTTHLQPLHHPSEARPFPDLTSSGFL

CC1(C)CCC(C)(C)c2cc(C(=O)Nc3ccc(C(=O)O)cc3)ccc21
active: [4] 27.6 µM | [7] 66.6 µM | [12] 63 µM
inactive: all other assays above

Nc1ccc(F)c([N+](=O)[O-])c1
inactive: all assays above

CCc1c(C)cc(N)c(CC)c1N
active: [5] 79.3 µM
inactive: all other assays above

CCC(O)CO (configuration not stated)
inactive: all assays above

CN(CCOc1ccc(CC2SC(=O)NC2=O)cc1)c1ccccn1 (configuration not stated)
active: [14] 0.0823 µM
inactive: all other assays above

O=C(O)C[C@H](O)C[C@H](O)/C=C/c1c(C2CC2)nc2ccccc2c1-c1ccc(F)cc1
active: [14] 11.6 µM
inactive: all other assays above

CCCC(=O)c1cc(O)c(O)cc1O
inactive: all assays above

CC(=O)[C@H]1CC[C@H]2[C@@H]3CC=C4C[C@@H](O)CC[C@]4(C)[C@H]3CC[C@]12C
active: [14] 2.32 µM
inactive: all other assays above

CCC(C(=O)NC(N)=O)c1ccccc1 (configuration not stated)
inactive: all assays above

COc1ccnc(CS(=O)c2nc3cc(OC(F)F)ccc3[nH]2)c1OC (configuration not stated)
inactive: all assays above

CC(=O)C=CC1=C(C)CCCC1(C)C
active: [4] 3.8 µM
inactive: all other assays above

Clc1nc(C(Cl)(Cl)Cl)c(Cl)c(Cl)c1Cl
active: [3] 24.9 µM | [4] 18 µM | [5] 12.6 µM | [6] 28.8 µM | [9] 22.6 µM | [15] 54.2 µM | [18] 58.8 µM | [19] 55.8 µM
inactive: all other assays above

CC[Si](OC(C)=O)(OC(C)=O)OC(C)=O
inactive: all assays above
